# In PubChem BioAssay AID485313 (National Center for Advancing Translational Sciences (NCATS), 2010):
# The whole screen tested about 320,000 compounds, of which about 7,600 (2.4%) were called active. A call without a number means that no potency is given here. Not shown: some 3% with an inconclusive outcome. Calls follow the shape of the dose curve; as a rule, active = well fitted activation curve with a large enough effect; inconclusive = small, poorly fitted or top-dose-only effect; inactive = no such curve, though single readings can be large or run the other way. This excerpt belongs to a sample that is enriched for actives.
# Assay: qHTS Assay for NPC1 Promoter Activators; also: nearly all actives have a fitted effect of over 60% in size;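 as to activation: reporter is driven by a mutant NPC1 promoter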
# Conditions: Huh7 NPC1 promoter luciferase reporter, 24 h; series mostly up to 9.22 µM
# Summary of the method: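 Quantitative HTS used a cell-based reporter: Huh7 cells stably bearing the NPC1 promoter upstream of luciferase were treated with compounds for 24 h, and promoter activation was read as luminescence.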
# Potency is read from the fitted curve at half-maximal effect.
row,SMILES,Potency
1,O=C(CNC(=O)c1ccc(F)cc1)c1ccccc1,1410 nM (active)
2,Cn1nccc1NS(=O)(=O)c1ccc(F)cc1,0.3 nM (active)
3,O=C(NC1CCCC1)c1cc(-c2ccccc2)on1,1260 nM (active)
4,Cc1nc(Cl)cc(N/N=C/c2ccccc2)n1,inactive
5,COc1ccc(NC(=O)CC2COc3ccccc3O2)c(OC)c1 (stereo unspecified),inactive
6,CCS(=O)(=O)n1nc(-c2ccc(OC)cc2)nc1SC,inactive
7,Cc1ccc(OC(=O)c2c(C)nn(-c3ccccc3)c2C)cc1,2820 nM (active)
8,COc1ccc(C)cc1NC(=O)c1cc(-c2ccccc2)nc2c1cnn2C(C)C,inactive
9,CC(C)COC(=O)c1ccc(NC(=O)C2C3C=CC(C3)C2C(=O)O)cc1 (stereo unspecified),2240 nM (active)
10,Brc1ccc(-c2csc(N/N=C/c3ccc4c(c3)OCO4)n2)cc1,inactive
11,COc1ccc2nc(C)cc(Nc3cccc(C(=O)O)c3)c2c1,inactive
12,CC(=O)c1ccc(OC(=O)N2CCOCC2)cc1,inactive
13,O=S(=O)(NC1CCN(S(=O)(=O)c2ccc3c(c2)OCCO3)CC1)c1c(F)cccc1F,inactive
14,CCOC(=O)N1CCN(C(=O)COC(=O)c2cccc(S(C)(=O)=O)c2)CC1,inactive
15,COc1ccc(S(=O)(=O)N2CCN(CC(=O)NCC3(N4CCOCC4)CCCCC3)CC2)cc1,inactive
16,C=CCNC(=O)c1ccc2c3n(nc2c1)-c1ccc(C)cc1CO3,501 nM (active)
17,CSc1nnc2ccc(-c3ccc(C)cc3)nn12,inactive
18,Cc1cccc(C)c1OC(=O)CSc1nnc(-c2ccccc2)o1,inactive
19,O=C(CN1CCCSc2ccccc21)N1CCN(S(=O)(=O)c2ccccc2)CC1,inactive
20,CCOC(=O)c1c(C)[nH]c(C2=NNC(=NC(C)COC)SC2)c1C (stereo unspecified),1580 nM (active)
21,CCCCN(C(=O)C1CCC1)c1c(N)n(Cc2ccccc2)c(=O)[nH]c1=O,inactive
22,CC(=O)Nc1ccc(SC[C@H](Cc2ccccc2)N2CC[C@@H](C)CCC2=O)cc1,inactive
23,O=C(C1CC(=O)N(C2CCCC2)C1)N1CCN(c2cccc(C(F)(F)F)c2)CC1 (stereo unspecified),inactive

row,SMILES,Potency
1,COCc1nnc(NC(=O)c2ccc3c(c2)OCO3)s1,2820 nM (active)
2,O=C(Cc1nc2ccccc2[nH]c1=O)c1ccc(Cl)cc1,3160 nM (active)
3,CCOC(=O)c1cn(CC(=O)Nc2ccc(C(C)C)cc2)nn1,inactive
4,O=C(COC(=O)c1ncc(Cl)c(Cl)c1Cl)NCc1ccccc1,inactive
5,COc1cccc(NC(=O)COC(=O)/C=C/c2ccco2)c1,inactive
6,Cc1nn(Cc2ccccc2)c(C)c1C(=O)N1CCN(CC(=O)Nc2ccccc2Cl)CC1,inactive
7,O=C(NCCc1cccc(F)c1)C1CCCN(c2nc3ccccc3s2)C1 (stereo unspecified),inactive
8,O=C(Nc1ccccc1-c1nc2ccccc2[nH]c1=O)c1cccs1,inactive
9,O=C(Nc1ccc2sc3ccccc3c(=O)c2c1)c1ccccc1Cl,3160 nM (active)
10,COC(=O)C1=CO[C@@H](O[C@@H]2O[C@H](CO)[C@@H](O)[C@H](O)[C@H]2O)C2C1C[C@H](O)[C@@H]2C (stereo partly specified),inactive
11,O=C(CSc1n[nH]c(-c2cccs2)n1)N1CCCCC1,inactive
12,O=C(c1cc(-c2ccc(F)cc2)on1)N1CCN(c2ccc(F)cc2)CC1,inactive
13,O=C(Cn1c(-c2cncs2)nc2ccccc21)NC1CCCC1,inactive
14,CC(OC(=O)/C=C/c1ccccc1)C(=O)Nc1ccc(C(N)=O)cc1 (stereo unspecified),inactive
15,CCOC(=O)c1sc(NC(=O)c2sc(C)nc2C)nc1C,inactive
16,O=C(Cn1cnc2c(cnn2-c2ccccc2)c1=O)NCc1ccccc1,inactive
17,Cc1ccc(NC(=O)CN(C)C(=O)COC(=O)c2nccnc2N)cc1,inactive
18,Cc1ccc(C)c(C(=O)COC(=O)Cn2[nH]c(=O)c3ccccc3c2=O)c1,inactive
19,CN(C)C(=O)COC(=O)c1cccc(S(=O)(=O)N2CC3(C)CC2CC(C)(C)C3)c1 (stereo unspecified),inactive
20,COCCN(C(=O)CC1CCCCC1)c1c(N)n(CC(C)C)c(=O)[nH]c1=O,inactive
21,COc1cc(SC)ccc1C(=O)N(Cc1ccccc1)c1ccccc1,inactive
22,CCc1ccc(OCC(=O)OC(C)C(=O)NC2CC2)cc1 (stereo unspecified),inactive
23,CC(C)n1c(COc2ccccc2)nc2ccccc21,inactive

row,SMILES,Potency
1,CC(=O)Nc1cccc(-c2nc3ccccc3s2)c1C,inactive
2,COc1ccccc1C(=O)NCCC(=O)N(C)Cc1cccnc1,inactive
3,CC(=O)NC12CC3CC(C1)CC(C(=O)N1CCN(S(=O)(=O)c4cccs4)CC1)(C3)C2,inactive
4,O=c1c2ccccc2nc2n1C(CSc1ccc(Cl)cc1)CN2 (stereo unspecified),inactive
5,COc1ccccc1C(=O)NCC(=O)NCCSc1ccc(Br)cc1,inactive
6,O=C(NCc1cccc(Cl)c1)C1=CC=CN2CCS(=O)(=O)N=C12,inactive
7,CN1CCC(N(C)S(=O)(=O)c2ccc(NC(=O)c3cccc(C#N)c3)cc2)CC1,inactive
8,CCOc1ncccc1C(=O)OCC(=O)N1c2ccccc2CC1C (stereo unspecified),inactive
9,O=C(CN1C(=O)NC2(CCOc3ccccc32)C1=O)NCc1ccc(F)cc1 (stereo unspecified),inactive
10,CCOC(=O)c1ccc(NC(=O)C2CC(=O)N(c3ccc4c(c3)OCCO4)C2)cc1 (stereo unspecified),inactive
11,COc1ccc(NC(=O)Cn2cc(C(=O)c3ccncc3)c(=O)c3cc(C)ccc32)cc1Cl,inactive
12,Cc1nonc1C1CCCN1C(=O)c1cc(COc2cccc(C(F)(F)F)c2)on1 (stereo unspecified),inactive
13,CCOc1ccc(C(=O)Nc2nccs2)cc1[N+](=O)[O-],inactive
14,O=C(Nc1ccccc1)c1ccc2c(c1)OCO2,2820 nM (active)
15,COc1ccc(C2COC(=O)C2=N)c(NC(=O)c2ccccc2)c1 (stereo unspecified),inactive
16,CC(=O)NS(=O)(=O)c1ccc(NC(=O)C2C3C=CC(C3)C2C(=O)O)cc1 (stereo unspecified),inactive
17,COc1ccc(NC(=O)CSc2nnc(C3CC3)n2C)cc1S(=O)(=O)N1CCCCC1,inactive
18,O=C(NC1=NCCS1)[C@H](Cc1ccccc1)N1C(=O)c2ccccc2C1=O,inactive
19,COC(=O)c1cc(NC(=O)C2C3C=CC(C3)C2C(=O)O)cc(C(=O)OC)c1 (stereo unspecified),inactive
20,CCOC(=O)c1sc(NC(=O)C2CSC3(C)CCC(=O)N23)nc1C (stereo unspecified),inactive
21,CC(C)C(=O)Nc1c(O)c2ccccc2[nH]c1=O,inactive
22,O=C(CSC(=S)N1CCOCC1)c1cc(Br)cc(Br)c1O,inactive
23,O=C(Nc1cccnc1)c1cccc(S(=O)(=O)N2CCCC2)c1,inactive

row,SMILES,Potency
1,Cc1cccc(NS(=O)(=O)c2cccc(C(=O)NNC(=O)c3ccccc3O)c2)c1,inactive
2,COC(=O)c1ccc(N2CCOCC2)c(NC(=O)c2ccc3c(c2)OCCO3)c1,inactive
3,O=C(Nc1cc(C(F)(F)F)ccc1Cl)C(=O)N1CCCCC1,inactive
4,Cc1ccc(C)c(C(C)NC(=O)C2CCCO2)c1 (stereo unspecified),inactive
5,C/C(=N\Nc1ncc(Cl)cc1Cl)c1cccs1,1780 nM (active)
6,O=C(CSCc1ccc(Cl)cc1)N1CCN(Cc2ccc3c(c2)OCO3)CC1,inactive
7,O=C(Nc1cc2ccccc2oc1=O)C1CCCCC1,447 nM (active)
8,O=C(Nc1ccc(Cl)cc1)Nc1nnc(/C=C/c2ccccc2)s1,inactive
9,CCC(CC)c1nnc(NC(=O)/C=C/c2ccco2)s1,inactive
10,CCOc1ccc(-n2c(SCC(N)=O)nnc2-c2ccco2)cc1,inactive
11,COc1ccc(Cn2c(=S)[nH]c3cc(C(=O)N4CCCCC4)ccc3c2=O)cc1,inactive
12,Cc1cccc(-n2ncc3c(N4CCc5ccccc54)ncnc32)c1,1580 nM (active)
13,CCS(=O)(=O)n1nc(-c2ccccc2)nc1SCc1ccccc1,3550 nM (active)
14,Cc1ccc(NC(=O)C2(N3CCC3=O)CCCCC2)cc1,inactive
15,C/C(=N/NC(=O)C1COc2ccccc2O1)c1ccco1 (stereo unspecified),inactive
16,Cn1c(CCN2CCCC2)nc2cc(NS(=O)(=O)c3ccccc3)ccc21,inactive
17,COc1cc(/C=N/N2CCN(c3ccccc3)CC2)ccc1OC(C)=O,inactive
18,COc1ccc(-c2noc(CSc3ccc(C)cc3)n2)cc1,inactive
19,CCN(CC(=O)NCc1cccs1)C(=O)/C=C/c1ccc(C)cc1,inactive
20,CCN(CC)S(=O)(=O)c1ccc2[nH]c(=O)cc(C(=O)N(C)C3CCS(=O)(=O)C3)c2c1 (stereo unspecified),inactive
21,Cc1cc(C)cc(NC(=O)C(OC(=O)c2ccc(O)cc2)c2ccccc2)c1 (stereo unspecified),inactive
22,O=C(CNS(=O)(=O)c1ccc2c(c1)OCCCO2)N1CCN(c2ccc(F)cc2)CC1,inactive
23,COc1cc(/C=N/NC(=O)c2ccc(N3CCCC3=O)cc2)ccc1O,2510 nM (active)

row,SMILES,Potency
1,O=C(Cc1cccs1)Nc1nnc(C2CC2)s1,inactive
2,c1ccc(CCc2nc(-c3ccncc3)no2)cc1,inactive
3,Cc1cc(C(=O)OCC(=O)Nc2nnc(C(C)C)s2)c2ccccc2n1,inactive
4,Cc1cc(CN(C)C(=O)c2cc(COc3ccc(C)c(C)c3)on2)n[nH]1,2510 nM (active)
5,CC(=O)c1ccc(NC(=O)CSC(=S)N2CCCC2)cc1,inactive
6,CCCCn1c(N)c(N(CCC(C)C)C(=O)COC(=O)c2cccnc2OCC)c(=O)[nH]c1=O,inactive
7,Cc1ccc2cc3cc(C(=O)N4CCCCCC4)oc3nc2c1,1120 nM (active)
8,CN(C(=O)COC(=O)c1cc(=O)[nH]c2ccccc12)C1CCCCC1,inactive
9,O=C(Nc1nc2ccc([N+](=O)[O-])cc2s1)c1ccncc1,1410 nM (active)
10,Cc1cccc(NC(=O)Nc2ccc3c(c2)OCO3)n1,1780 nM (active)
11,Cn1c(S(=O)(=O)O)nc2ccccc21,inactive
12,CC(=O)C1(C)N(O)C(C)(C)C(c2cccs2)=[N+]1[O-] (stereo unspecified),100 nM (active)
13,COc1ccc(/C=N/Nc2nc3ccccc3c(=O)[nH]2)cc1,3160 nM (active)
14,CCCCn1nc(C(=O)Nc2cccc(C(=O)NC3CC3)c2)c2ccccc2c1=O,inactive
15,CC(C)CNC(=O)C(=O)NCc1ccccc1,inactive
16,O=C(COC(=O)CNC(=O)C1CCCCC1)NCc1ccccc1,inactive
17,COCCN(C(=O)CSCc1ccc(C)cc1)c1c(N)n(CC(C)C)c(=O)[nH]c1=O,inactive
18,CCOC(=O)c1c(CNCc2ccccc2F)c2sc(C)cc2n1C,inactive
19,CN(C(=O)CSc1nnc(-c2n[nH]c3ccccc23)o1)c1ccccc1,inactive
